Inconclusive results are not listed. Where a call stands in place of a potency, no number is given. The source made the active and inactive calls. Calls come from the whole dose curve; as a rule, active = well fitted inhibition curve with a large enough effect; inconclusive = small, poorly fitted or top-dose-only effect; inactive = no such curve, though single readings can be large or run the other way.

This assay concerns the target Retinaldehyde dehydrogenase 3 (Homo sapiens) (UniProt P47895). Briefly: qHTS for Inhibitors of the Aldehyde Dehydrogenase Family (ALDH1A3) Primary screen (AID 2061315). The note with it: ALDH inhibition qHTS; series mostly up to 56 µM. On the technique in general: qHTS replaces the single test concentration by a dilution series.
As to `Cc1nnc(-c2cnn(C)c2)n1CCCn1ccnc1`, the Potency entry was “inactive”.

For `COc1ccccc1S(=O)(=O)Nc1cnccc1C(=O)Nc1nc(-c2ccccc2)cs1`, the Potency entry is “inactive”. Regarding `Clc1ccc(-c2nc3ccccc3s2)cc1`, the Potency result was “inactive”.

As to `COc1cccc(C(=O)Nc2ccc([S+](=O)([O-])Nc3nccs3)cc2)c1O`, the Potency result was “inactive”.

With `C=C1C(=O)O[C@@H]2C[C@@]3(C)CCCC(=C)[C@]3(O)C[C@H]12`, the Potency entry was “inactive”.

As to `O=C([C@H](Cc1ccc(O[S+](=O)([O-])c2cccc3cccnc23)cc1)N[S+](=O)([O-])c1cccnc1)N1CCN(c2ccccc2)CC1`, the Potency entry is “inactive”.

Consider `Nc1cccc(S(=O)(=O)Nc2cnccc2C(=O)Nc2nc(-c3ccccc3)cs2)c1`, for which the Potency entry was “inactive”. Turning to `COc1cccc(-c2ccc3ncnc(NCc4cccs4)c3c2)c1`, the Potency entry is “inactive”. Regarding `Cc1ccc(NS(=O)(=O)c2ccc(N3CCCC3=O)cc2)cc1C`, the Potency entry was “inactive”. As for `O=[S+]([O-])(c1ccc2c(c1)OCCO2)N1CCN([S+](=O)([O-])c2ccccc2Br)CC1`, the entry is “inactive”; as for `C=CCNc1oc(-c2cccc(Cl)c2)nc1C#N`, “inactive”. Then `O=S(=O)(c1ccc2c(c1)OCCO2)N1CCN(S(=O)(=O)c2cc(F)c(Br)cc2F)CC1`, with “inactive”.

Consider `OCc1ccc(-c2ccc3ncnc(NCc4ncc[nH]4)c3c2)o1`, for which the Potency result was “inactive”. Then `CCCn1c(-c2ccc(F)cc2)nc2c(NCCN3CCCCC3)nc(C)nc21`, with “inactive”. On to `COc1cccc(S(=O)(=O)N2CCN(S(=O)(=O)c3ccc4c(c3)OCCO4)CC2)c1`, for which the Potency result is “inactive”. In the case of `Cc1cc2c(s1)c1cnn(Cc3cc(F)c(F)c(F)c3)c(=O)c1n2C`, the Potency result was “inactive”. On to `CCCN1CCN(c2cccc(Nc3nn4c(=O)c5ccccc5nc4s3)c2)CC1`, for which the Potency entry is “inactive”. `Fc1cccc(CSc2nc3ncc(Br)cc3[nH]2)c1`: the Potency result is “inactive”. In the case of `C=C1CCC2C(C)(C(=O)OC)CCCC2(C)C1CCC1=CCOC1=O` (stereo not given), the Potency entry is “inactive”.

As for `Cc1ccc(S(=O)(=O)Nc2ccc(F)cc2C(=O)Nc2nc(-c3ccccc3)cs2)cc1`, the Potency entry is “inactive”. As for `CNc1nc(-c2cccc3ccccc23)ccc1C#N`, the Potency entry is “inactive”. Then `Nc1nc(Nc2cc(F)cc(F)c2)nc(NC2CCCC2)n1`, with “inactive”; and `Cc1cccc(-n2cnc3cc(C(=O)N4CCCC4)ccc32)c1`, with “inactive”. Then `O=C(CCc1ccccc1)Nc1cccc([S+](=O)([O-])Nc2ccccc2F)c1`, with “inactive”; and `COCCN1C(=O)c2ccccc2NC1c1ccc(OC)c(COc2c(C)cc(NC(C)=O)cc2C)c1` (stereo not given), with “inactive”. Then `O=C(O)c1ccc(-c2noc(-c3ccccc3C(F)(F)F)n2)cc1`, with “inactive”; and `Cc1ccnc(NC(=S)N2CC3CN(c4ccc(Cl)cc4C(F)(F)F)CC3C2)c1` (stereo not given), with “inactive”. As for `N#Cc1cccc(-c2ccc(CNc3nc(-c4ccccc4C(F)(F)F)nc4ccccc34)cc2)c1`, the Potency entry was “inactive”.

Turning to `CNc1oc(-c2cccc3c2OC(F)(F)O3)nc1C#N`, the Potency result was “inactive”. As for `COc1ccc(NC(=O)c2cccnc2C)cc1S(=O)(=O)Nc1ccc(Br)cc1`, the entry is “inactive”.

For the compound `CC(C)Oc1ccc(C(=O)Nc2ccc(-c3nc4ccccc4[nH]3)cc2)cc1`, the Potency entry was “inactive”. As for `CCCCN(C)C(=O)Cn1nc(-c2cccc(C)c2)ccc1=O`, the entry is “inactive”. In the case of `COc1ccccc1-c1nc(NCc2ccc(-c3cccnc3)cc2)c2ccccc2n1`, the Potency result is “inactive”. As for `Cn1nnnc1Sc1ncnc2scc(-c3ccccc3F)c12`, the entry is “inactive”.

`O=C1CCCC2=C1C(c1[nH]ncc1Cl)N=C(Nc1nc3cc(F)ccc3o1)N2` (stereo not given): the Potency entry was “inactive”. As for `O=C(OCC#CCSc1nnc(-c2cccc3ccccc23)o1)c1cccc(C(F)(F)F)c1`, the entry is “inactive”. Then `COc1ccccc1NS(=O)(=O)c1ccc2c(c1)CCC(=O)N2`, with “inactive”; and `O=C(Nc1ccc(O)c2ncccc12)c1ccccc1F`, with “inactive”; and `COc1cc2c(s1)c1cnn(Cc3ccccc3F)c(=O)c1n2C`, with “inactive”. `O=C(Nc1nc(-c2ccccc2)cs1)c1ccncc1NS(=O)(=O)c1ccc(N2CCCC2=O)cc1`: the Potency result is “inactive”.
